Assay outcomes from PubChem BioAssay.
uPA surface inh: cell surface uPA generation inhibition; cell surface uPA generation assay, qHTS; Potency, µM (series often up to 38.3 µM), hits mostly inhibitors; actives 0.31% (n = 330,000); AID 540303; active = well fitted inhibition curve with a large enough effect; inconclusive = small, poorly fitted or top-dose-only effect; inactive = no such curve, though single readings can be large or run the other way; tested in mouse RAW 264.7 cells; note: nearly all actives have a fitted effect of over 55% in size
IL1B secr inh: inhibitors of inflammasome signaling (IL-1 beta secretion) | THP-1 LPS/ATP IL-1B secretion, AlphaLISA, 16 h; stronger effect = lower value | activity change, % at 57.5 µM | actives 4.7% (n = 360,000); in the data active = activity change below about -50%; inconclusive = mostly about -30% to -49%
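THP-1 cells pretreated 1 hr with compounds (up to 57.5 uM final), then stimulated with LPS (250 ng/mL final) plus ATP (1.25 mM final); secreted IL-1B measured by AlphaLISA after 16 hr, decreased signal indicating inhibition.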
DT40 TDP1 no CPT: qHTS for Inhibitors of human tyrosyl-DNA phosphodiesterase 1 (TDP1): qHTS in cells in absence of CPT; DT40 Tdp1-/- hTDP1 cells, no CPT, ATP luminescence, 48 h; Potency, µM (doses to about 46.2 µM), usual class: inhibitors; actives 15% (n = 420,000); AID 686978, 2013; note: nearly all actives have a fitted effect of over 55% in size
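A cellular qHTS used chicken DT40 cells lacking endogenous Tdp1 but carrying stably transfected human TDP1. Compounds were applied without camptothecin, and cell growth kinetics were judged by ATP-dependent luminescence after ≥48 hr.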
HT1080-NT tox: kills 2HG-producing HT-1080-NT fibrosarcoma cells; actives 1.6% (n = 360,000); Potency, µM (titrated, usually from 46.1 µM), usual class: cytotoxic; HT-1080-NT fibrosarcoma viability, CellTiter-Glo ATP luminescence, 48 h; AID 686970;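 note: NT is the 2HG producing partner of a matched IDH1 knockdown line; nearly all actives have a fitted effect of over 55% in size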
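Viability of the 2HG-overproducing fibrosarcoma line after 48 hours of compound exposure at 37 degrees C was determined by luminescence with CellTiter-Glo, and concentration-effect curves were then fitted and categorized.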
DT40 TDP1 CPT: growth inhibition of DT40 Tdp1-/-;hTDP1 cells with camptothecin (screen for TDP1 inhibitors) | Potency, µM (top dose mostly 46.2 µM), usual class: inhibitors | chicken DT40 Tdp1-/-;hTDP1 cells + 20 nM CPT, ATP luminescence, 48 h | actives 12% (n = 420,000); note: nearly all actives have a fitted effect of over 55% in size
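Chicken DT40 Tdp1-/- cells complemented with human TDP1, 400 cells/well, exposed to compounds plus 20 nM camptothecin for at least 48 h at 37 C; viability read as ATP content by CellTiter-Glo luminescence.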
HT1080 IDH1KD tx: toxicity to HT-1080 IDH1 knockdown cells (counter line); HT-1080 IDH1 knockdown viability, ATP luminescence, 48 h; Potency, µM (top dose mostly 46.1 µM), usual class: cytotoxic; actives 2% (n = 360,000); AID 686971
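Knockdown cells (IDH1KD HT-1080) received compounds 2 h after plating at 750 cells/well and were kept 48 h at 37 °C in 5% FBS RPMI. A CellTiter-Glo luminescence read gave % activity for curve fitting.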
Each line names hits and unclear results; the compound was inactive in the other large screens. This is a sample that favours compounds with a hit; in the whole collection about 19% have one here. Unless noted, calls come from the whole dose curve; as a rule, active = well fitted curve in the direction sought with a large enough effect; inconclusive = small, poorly fitted or top-dose-only effect, or another doubt; inactive = no such curve, though single readings can be large; an effect the other way counts as inactive or inconclusive.

Cc1ccc(C(=O)N[C@H](C(=O)Nc2cccc(S(=O)(=O)N3CCOCC3)c2)C(C)C)cc1	DT40 TDP1 no CPT inconclusive (no result: uPA surface inh)
CCOC(=O)C1(CCOC)CCN(Cc2ccc3nonc3c2)CC1	none
O=C(c1ccco1)N1CCN(c2nc(C3CC3)nc3c2nnn3Cc2ccccc2Cl)CC1	IL1B secr inh -77.2, DT40 TDP1 no CPT inconclusive, DT40 TDP1 CPT inconclusive
C[C@@H]1CN([C@H](C)CO)S(=O)(=O)c2ccc(Br)cc2O[C@@H]1CN(C)C(=O)Nc1ccc(C(F)(F)F)cc1	IL1B secr inh -70, DT40 TDP1 no CPT inconclusive, HT1080-NT tox inconclusive, DT40 TDP1 CPT 21µM, HT1080 IDH1KD tx inconclusive (no result: uPA surface inh)
Cc1c(Cl)cccc1-c1ccc(CNCc2ccccn2)o1	IL1B secr inh inconclusive, DT40 TDP1 no CPT inconclusive, DT40 TDP1 CPT inconclusive
CCc1ccc(/C=C2/Sc3ccccc3N(CC(=O)NCCCN3CCOCC3)C2=O)cc1	uPA surface inh inconclusive, IL1B secr inh -65, DT40 TDP1 no CPT 21µM, DT40 TDP1 CPT inconclusive
O=C(NCc1ccccn1)c1ccc(Cl)c(S(=O)(=O)NCc2ccccc2)c1	none
CSc1ccccc1OCc1cc(C(=O)N2CCN(C)C(c3ccccc3)C2)no1 (centres undefined)	DT40 TDP1 CPT 21µM
CCC(=O)Nc1cccc(C(=O)c2ccc(C)c(C)c2)c1	IL1B secr inh inconclusive, DT40 TDP1 no CPT 21µM
CN(CC(=O)Nc1ccccc1Cl)CC(=O)N(C)c1c(N)n(Cc2ccccc2)c(=O)[nH]c1=O	none
CC(C)n1nnnc1SCC(=O)Nc1cccc(F)c1	none
COc1cc(N(C(C)=O)c2ccc(O)c(C(=O)O)c2)c2ncccc2c1	none (no result: uPA surface inh)
CCN1CCN(c2cc(N3CCc4ccccc4C3)c(F)cc2[N+](=O)[O-])CC1	IL1B secr inh -104, DT40 TDP1 no CPT 10µM, DT40 TDP1 CPT 16µM
FC(F)(F)c1cc(-c2cccs2)nc2cc(-c3cccs3)nn12	none
C/C(=N\NC(=O)c1ccccc1OCc1ccc(F)cc1)c1ccccn1	uPA surface inh inconclusive, DT40 TDP1 no CPT 5.17µM, HT1080-NT tox inconclusive, DT40 TDP1 CPT 4.61µM, HT1080 IDH1KD tx inconclusive
COc1cccc(-c2nc(NCc3cccs3)c3ccccc3n2)c1	DT40 TDP1 CPT inconclusive (no result: uPA surface inh, IL1B secr inh, HT1080-NT tox, HT1080 IDH1KD tx)
CCOC(=O)c1cc(-c2ccccc2)sc1NC(=O)CN1C(=O)c2ccccc2C1=O	none
COc1ccc(OC)c(-c2nnc3n(Cc4ccc(C)cc4)c(=O)c4ccccc4n23)c1	DT40 TDP1 no CPT 18µM, DT40 TDP1 CPT 10µM (no result: uPA surface inh, IL1B secr inh, HT1080-NT tox, HT1080 IDH1KD tx)
O=C(NCCN1CCC(Cc2ccccc2)CC1)C1CCN(S(=O)(=O)N2CCC3(CC2)OCCO3)CC1	DT40 TDP1 no CPT 18.4µM, DT40 TDP1 CPT 14.6µM
COc1ccc(NC(=O)C(C)Sc2cc(-c3ccccc3)nc(C)n2)cc1Cl (centres undefined)	DT40 TDP1 no CPT 21µM, DT40 TDP1 CPT 21µM (no result: uPA surface inh, IL1B secr inh, HT1080-NT tox, HT1080 IDH1KD tx)
CCC(C)c1ccccc1NC(=O)C(C)OC(=O)CN1C(=O)NC(C)(C)C1=O (centres undefined)	none
O=C(CCS(=O)(=O)c1ccc(Br)s1)Nc1c(F)cccc1F	none (no result: uPA surface inh, IL1B secr inh, HT1080-NT tox, HT1080 IDH1KD tx)
O=C(NC(=S)Nc1nc(-c2cccc([N+](=O)[O-])c2)cs1)c1cc(Cl)ccc1Cl	DT40 TDP1 no CPT 16.4µM
CCCCOc1ccc(C(=O)NCC(=O)NCCOc2ccccc2OC)cc1	none
CC1CCCN(S(=O)(=O)c2cccc(C(=O)OCC(=O)N(C)Cc3c(F)cccc3Cl)c2)C1 (centres undefined)	none
CCOC(=O)c1c(NC(=O)COC(=O)/C=C/c2ccco2)sc2c1CC(C)(C)NC2(C)C	IL1B secr inh -68, DT40 TDP1 no CPT 5.8µM, DT40 TDP1 CPT inconclusive
COc1ccc(N/N=C(C)/C(=N/O)C(=O)Nc2ccccc2)cc1	DT40 TDP1 no CPT 15µM, HT1080-NT tox inconclusive, DT40 TDP1 CPT inconclusive, HT1080 IDH1KD tx inconclusive
Cc1c(C#N)c(NC(=O)COC(=O)c2cc(Cl)c3c(c2)OCCCO3)n(Cc2ccco2)c1C	DT40 TDP1 CPT inconclusive (no result: uPA surface inh, IL1B secr inh, HT1080-NT tox, HT1080 IDH1KD tx)
CCN(CC)CCN(Cc1cc2ccc(C)cc2[nH]c1=O)C(=S)Nc1ccccc1C(=O)OC	IL1B secr inh -77, DT40 TDP1 no CPT inconclusive, HT1080-NT tox inconclusive, DT40 TDP1 CPT inconclusive, HT1080 IDH1KD tx 18µM
O=C(NC1CC1)c1cc2cc3ccccc3nc2s1	DT40 TDP1 no CPT inconclusive, DT40 TDP1 CPT 23µM
COC(=O)C1=C(C)NC(=O)NC1c1ccc(N2CCC(c3ccccc3)=N2)cc1 (centres undefined)	IL1B secr inh -69, DT40 TDP1 no CPT inconclusive, DT40 TDP1 CPT inconclusive, HT1080 IDH1KD tx inconclusive
O=C(Cc1ccc(NC(=O)C2CCCN(C(=O)C3CC3)C2)cc1)Nc1cccc(C(=O)N2CCCCC2)c1 (centres undefined)	none
